Measured values reported in the supplement of paper PMC11732987, “Enantioselective OTUD7B fragment discovery through chemoproteomics screening and high-throughput optimisation” (Communications Chemistry, 2025).
Unmarked numbers belong to inactive results.

Assays:
Assay in all cases: log2 ratio of Biotin-Ahx-Ub-VS probe labelling (fragment/DMSO); higher = less target engagement (more negative = stronger competition), active = hit call of the paper (q ≤ 0.05, log2 ratio ≤ -1)
Settings in all cases: compound concentration: 200 uM; treatment time: 3 h
USP42 = molecular target: T1, USP42 (UniProt Q9H9J4)
T1 sequence (whole entry): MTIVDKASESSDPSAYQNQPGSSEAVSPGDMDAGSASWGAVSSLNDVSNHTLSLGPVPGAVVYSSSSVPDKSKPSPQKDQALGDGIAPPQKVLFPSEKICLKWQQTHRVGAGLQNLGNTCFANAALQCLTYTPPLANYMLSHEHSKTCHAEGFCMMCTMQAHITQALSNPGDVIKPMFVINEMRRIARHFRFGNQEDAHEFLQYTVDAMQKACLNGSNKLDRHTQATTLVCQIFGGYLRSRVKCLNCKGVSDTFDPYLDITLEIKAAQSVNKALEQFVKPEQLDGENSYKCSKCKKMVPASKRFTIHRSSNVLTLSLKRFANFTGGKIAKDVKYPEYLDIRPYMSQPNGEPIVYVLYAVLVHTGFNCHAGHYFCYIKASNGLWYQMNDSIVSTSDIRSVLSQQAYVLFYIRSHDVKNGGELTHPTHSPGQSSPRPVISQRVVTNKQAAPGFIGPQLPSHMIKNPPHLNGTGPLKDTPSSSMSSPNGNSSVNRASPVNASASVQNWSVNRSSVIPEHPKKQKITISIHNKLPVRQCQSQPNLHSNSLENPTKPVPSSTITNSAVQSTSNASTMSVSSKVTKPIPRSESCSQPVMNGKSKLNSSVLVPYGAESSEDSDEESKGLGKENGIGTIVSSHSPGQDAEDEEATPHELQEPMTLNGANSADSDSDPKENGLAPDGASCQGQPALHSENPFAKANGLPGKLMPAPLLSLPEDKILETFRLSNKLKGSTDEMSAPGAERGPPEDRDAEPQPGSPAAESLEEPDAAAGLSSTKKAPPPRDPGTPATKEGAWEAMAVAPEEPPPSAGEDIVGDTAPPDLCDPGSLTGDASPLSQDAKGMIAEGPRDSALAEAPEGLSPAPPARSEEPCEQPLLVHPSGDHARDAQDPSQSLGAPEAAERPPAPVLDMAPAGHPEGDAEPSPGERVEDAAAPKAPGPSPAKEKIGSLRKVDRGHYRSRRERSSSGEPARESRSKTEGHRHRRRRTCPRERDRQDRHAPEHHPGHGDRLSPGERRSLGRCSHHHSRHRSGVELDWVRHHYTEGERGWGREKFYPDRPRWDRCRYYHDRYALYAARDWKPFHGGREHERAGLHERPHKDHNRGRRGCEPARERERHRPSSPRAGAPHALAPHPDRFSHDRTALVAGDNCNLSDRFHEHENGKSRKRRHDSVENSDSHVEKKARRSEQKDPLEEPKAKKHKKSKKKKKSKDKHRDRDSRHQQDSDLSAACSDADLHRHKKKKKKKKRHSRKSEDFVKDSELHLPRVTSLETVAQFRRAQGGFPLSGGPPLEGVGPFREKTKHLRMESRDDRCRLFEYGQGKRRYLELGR
Method in brief: (§1)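 Triplicate samples of HEK293T lysate, 495 µg each, received fragment at 200 µM or vehicle for 3 h, followed by Biotin-Ahx-Ub-VS (0.5 µM final) for 1 h. After NeutrAvidin enrichment of labelled DUBs and LysC/trypsin digestion, peptides were run by diaPASEF LC-MS/MS. The values are average log2 fragment/vehicle ratios from global-median-normalised Spectronaut label-free quantities, tested by unpaired t-test on proteins having ≥2 unique peptides.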

USP46 = USP46 (UniProt P62068)
Method in brief: as §1

USP47 = molecular target: T2, USP47 (UniProt Q96K76)
T2 sequence (whole entry): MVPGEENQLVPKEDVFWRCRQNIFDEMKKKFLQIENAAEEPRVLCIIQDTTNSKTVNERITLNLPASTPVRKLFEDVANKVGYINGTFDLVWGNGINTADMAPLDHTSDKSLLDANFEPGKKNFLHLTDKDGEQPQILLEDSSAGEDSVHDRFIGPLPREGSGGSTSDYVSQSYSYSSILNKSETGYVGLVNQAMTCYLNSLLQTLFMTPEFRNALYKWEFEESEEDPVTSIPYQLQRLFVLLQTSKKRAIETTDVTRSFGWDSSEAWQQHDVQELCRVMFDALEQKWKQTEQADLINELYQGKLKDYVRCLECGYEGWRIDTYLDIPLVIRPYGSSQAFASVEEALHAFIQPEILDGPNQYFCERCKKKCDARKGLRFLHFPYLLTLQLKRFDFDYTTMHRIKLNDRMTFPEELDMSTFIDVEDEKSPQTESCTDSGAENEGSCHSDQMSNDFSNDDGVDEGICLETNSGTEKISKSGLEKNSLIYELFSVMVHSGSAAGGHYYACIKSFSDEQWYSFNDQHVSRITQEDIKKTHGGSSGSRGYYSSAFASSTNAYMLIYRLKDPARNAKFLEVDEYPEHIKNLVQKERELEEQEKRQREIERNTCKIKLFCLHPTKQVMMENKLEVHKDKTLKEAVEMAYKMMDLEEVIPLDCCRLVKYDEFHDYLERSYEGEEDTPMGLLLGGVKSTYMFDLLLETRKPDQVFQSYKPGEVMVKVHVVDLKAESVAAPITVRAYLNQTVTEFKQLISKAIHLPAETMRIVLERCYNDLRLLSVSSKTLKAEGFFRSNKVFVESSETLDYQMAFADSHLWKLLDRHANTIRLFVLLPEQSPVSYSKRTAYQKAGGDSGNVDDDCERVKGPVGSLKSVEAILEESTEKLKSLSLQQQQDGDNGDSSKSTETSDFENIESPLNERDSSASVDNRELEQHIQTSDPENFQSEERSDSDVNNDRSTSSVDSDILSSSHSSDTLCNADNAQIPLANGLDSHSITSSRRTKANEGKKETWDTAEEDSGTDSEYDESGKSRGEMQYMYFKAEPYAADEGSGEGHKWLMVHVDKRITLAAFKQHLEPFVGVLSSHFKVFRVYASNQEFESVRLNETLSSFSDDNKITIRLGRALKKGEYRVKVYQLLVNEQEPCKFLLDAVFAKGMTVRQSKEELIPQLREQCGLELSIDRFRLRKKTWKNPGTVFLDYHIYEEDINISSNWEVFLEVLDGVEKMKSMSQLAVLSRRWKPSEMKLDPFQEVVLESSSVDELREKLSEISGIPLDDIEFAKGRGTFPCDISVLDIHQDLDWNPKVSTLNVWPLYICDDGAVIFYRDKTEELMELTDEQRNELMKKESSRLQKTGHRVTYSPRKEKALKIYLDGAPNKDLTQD
Method in brief: as §1

USP48 = molecular target: T3, USP48 (UniProt Q86UV5)
T3 sequence (whole entry): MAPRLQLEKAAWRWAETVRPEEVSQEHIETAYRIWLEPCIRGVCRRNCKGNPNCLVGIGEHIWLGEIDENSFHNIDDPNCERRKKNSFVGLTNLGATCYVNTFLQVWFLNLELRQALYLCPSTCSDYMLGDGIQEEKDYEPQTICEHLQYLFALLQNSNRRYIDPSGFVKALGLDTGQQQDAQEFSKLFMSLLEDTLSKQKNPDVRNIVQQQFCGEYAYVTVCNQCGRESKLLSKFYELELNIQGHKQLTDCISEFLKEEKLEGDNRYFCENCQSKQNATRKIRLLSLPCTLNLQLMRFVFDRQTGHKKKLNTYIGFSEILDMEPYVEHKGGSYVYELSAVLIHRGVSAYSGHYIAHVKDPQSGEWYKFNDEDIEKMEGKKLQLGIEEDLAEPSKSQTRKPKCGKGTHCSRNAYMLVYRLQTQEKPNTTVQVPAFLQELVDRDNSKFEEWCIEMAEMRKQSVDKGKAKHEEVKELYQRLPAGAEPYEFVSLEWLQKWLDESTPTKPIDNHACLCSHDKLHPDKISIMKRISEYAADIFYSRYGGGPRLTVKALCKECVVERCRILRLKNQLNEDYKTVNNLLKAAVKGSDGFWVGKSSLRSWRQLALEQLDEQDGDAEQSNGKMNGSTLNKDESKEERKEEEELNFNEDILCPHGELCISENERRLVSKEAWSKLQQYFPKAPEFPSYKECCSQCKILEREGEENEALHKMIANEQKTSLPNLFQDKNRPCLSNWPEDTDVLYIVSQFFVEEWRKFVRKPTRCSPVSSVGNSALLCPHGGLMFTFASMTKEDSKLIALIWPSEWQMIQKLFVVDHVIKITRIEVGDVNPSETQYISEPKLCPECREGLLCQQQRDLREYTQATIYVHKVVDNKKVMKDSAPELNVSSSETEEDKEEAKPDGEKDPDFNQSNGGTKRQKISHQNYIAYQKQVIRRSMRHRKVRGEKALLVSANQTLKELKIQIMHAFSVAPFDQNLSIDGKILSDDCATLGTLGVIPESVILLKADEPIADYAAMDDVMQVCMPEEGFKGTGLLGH
Method in brief: as §1

USP5 = molecular target: T4, USP5 (UniProt P45974)
T4 sequence (whole entry): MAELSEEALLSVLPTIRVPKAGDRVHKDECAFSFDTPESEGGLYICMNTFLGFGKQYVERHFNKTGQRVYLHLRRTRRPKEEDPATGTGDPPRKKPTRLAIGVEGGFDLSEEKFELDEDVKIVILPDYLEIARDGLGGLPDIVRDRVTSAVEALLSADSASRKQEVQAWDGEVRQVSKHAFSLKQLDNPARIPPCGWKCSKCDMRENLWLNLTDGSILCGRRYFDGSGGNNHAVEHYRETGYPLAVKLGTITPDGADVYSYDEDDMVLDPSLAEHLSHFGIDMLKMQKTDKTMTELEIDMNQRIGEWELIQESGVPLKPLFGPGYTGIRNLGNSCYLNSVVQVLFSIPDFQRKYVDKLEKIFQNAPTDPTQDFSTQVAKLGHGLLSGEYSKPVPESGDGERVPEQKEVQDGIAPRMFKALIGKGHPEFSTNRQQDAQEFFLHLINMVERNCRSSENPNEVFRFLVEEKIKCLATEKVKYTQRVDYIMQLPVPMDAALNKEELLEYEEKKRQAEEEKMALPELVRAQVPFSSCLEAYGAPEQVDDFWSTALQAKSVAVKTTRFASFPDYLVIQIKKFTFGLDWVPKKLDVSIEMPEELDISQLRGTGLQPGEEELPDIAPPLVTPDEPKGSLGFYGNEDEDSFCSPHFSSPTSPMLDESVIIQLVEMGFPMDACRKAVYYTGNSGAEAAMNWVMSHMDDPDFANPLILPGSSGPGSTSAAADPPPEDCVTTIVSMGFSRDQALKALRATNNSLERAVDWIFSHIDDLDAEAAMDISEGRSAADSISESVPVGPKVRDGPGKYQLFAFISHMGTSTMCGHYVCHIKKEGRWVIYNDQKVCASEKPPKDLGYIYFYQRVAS
Method in brief: as §1

USP54 = USP54 (UniProt Q70EL1)
Method in brief: as §1

USP7 = USP7 (UniProt Q93009)
Method in brief: as §1

USP8 = molecular target: T5, USP8 (UniProt P40818)
T5 sequence (whole entry): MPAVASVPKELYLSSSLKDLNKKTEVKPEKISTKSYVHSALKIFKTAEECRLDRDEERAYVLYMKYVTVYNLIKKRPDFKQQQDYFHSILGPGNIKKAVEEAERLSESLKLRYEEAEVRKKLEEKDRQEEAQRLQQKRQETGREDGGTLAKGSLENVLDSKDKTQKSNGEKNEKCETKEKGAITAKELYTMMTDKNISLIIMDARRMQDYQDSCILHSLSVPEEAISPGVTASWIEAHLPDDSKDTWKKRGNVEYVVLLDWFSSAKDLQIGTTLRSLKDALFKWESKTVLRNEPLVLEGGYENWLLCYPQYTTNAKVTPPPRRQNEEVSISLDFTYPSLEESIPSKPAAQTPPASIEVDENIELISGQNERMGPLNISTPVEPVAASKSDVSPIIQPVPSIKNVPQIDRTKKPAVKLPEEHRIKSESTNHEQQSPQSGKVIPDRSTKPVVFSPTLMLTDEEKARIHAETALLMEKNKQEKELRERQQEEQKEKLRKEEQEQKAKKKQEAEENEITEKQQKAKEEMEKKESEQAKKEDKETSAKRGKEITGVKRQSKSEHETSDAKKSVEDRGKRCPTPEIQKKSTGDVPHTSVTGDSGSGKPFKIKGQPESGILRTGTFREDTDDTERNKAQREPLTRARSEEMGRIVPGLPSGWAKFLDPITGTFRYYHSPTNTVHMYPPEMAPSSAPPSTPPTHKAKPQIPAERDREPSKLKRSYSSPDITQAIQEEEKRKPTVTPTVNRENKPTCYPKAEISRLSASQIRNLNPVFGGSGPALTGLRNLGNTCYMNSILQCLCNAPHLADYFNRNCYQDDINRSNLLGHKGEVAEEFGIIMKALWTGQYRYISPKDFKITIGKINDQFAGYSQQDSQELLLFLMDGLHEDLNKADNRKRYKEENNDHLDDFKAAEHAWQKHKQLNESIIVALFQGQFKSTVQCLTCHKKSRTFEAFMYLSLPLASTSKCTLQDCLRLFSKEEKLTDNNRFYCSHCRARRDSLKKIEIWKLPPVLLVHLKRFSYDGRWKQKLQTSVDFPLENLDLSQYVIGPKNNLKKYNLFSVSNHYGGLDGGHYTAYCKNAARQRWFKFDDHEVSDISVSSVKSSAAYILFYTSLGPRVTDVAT
Method in brief: as §1

USP9X = USP9X (UniProt Q93008)
Method in brief: as §1

UniProt O00487 = molecular target: UniProt O00487
Method in brief: as §1

USP54, sequence (Q70EL1 whole entry): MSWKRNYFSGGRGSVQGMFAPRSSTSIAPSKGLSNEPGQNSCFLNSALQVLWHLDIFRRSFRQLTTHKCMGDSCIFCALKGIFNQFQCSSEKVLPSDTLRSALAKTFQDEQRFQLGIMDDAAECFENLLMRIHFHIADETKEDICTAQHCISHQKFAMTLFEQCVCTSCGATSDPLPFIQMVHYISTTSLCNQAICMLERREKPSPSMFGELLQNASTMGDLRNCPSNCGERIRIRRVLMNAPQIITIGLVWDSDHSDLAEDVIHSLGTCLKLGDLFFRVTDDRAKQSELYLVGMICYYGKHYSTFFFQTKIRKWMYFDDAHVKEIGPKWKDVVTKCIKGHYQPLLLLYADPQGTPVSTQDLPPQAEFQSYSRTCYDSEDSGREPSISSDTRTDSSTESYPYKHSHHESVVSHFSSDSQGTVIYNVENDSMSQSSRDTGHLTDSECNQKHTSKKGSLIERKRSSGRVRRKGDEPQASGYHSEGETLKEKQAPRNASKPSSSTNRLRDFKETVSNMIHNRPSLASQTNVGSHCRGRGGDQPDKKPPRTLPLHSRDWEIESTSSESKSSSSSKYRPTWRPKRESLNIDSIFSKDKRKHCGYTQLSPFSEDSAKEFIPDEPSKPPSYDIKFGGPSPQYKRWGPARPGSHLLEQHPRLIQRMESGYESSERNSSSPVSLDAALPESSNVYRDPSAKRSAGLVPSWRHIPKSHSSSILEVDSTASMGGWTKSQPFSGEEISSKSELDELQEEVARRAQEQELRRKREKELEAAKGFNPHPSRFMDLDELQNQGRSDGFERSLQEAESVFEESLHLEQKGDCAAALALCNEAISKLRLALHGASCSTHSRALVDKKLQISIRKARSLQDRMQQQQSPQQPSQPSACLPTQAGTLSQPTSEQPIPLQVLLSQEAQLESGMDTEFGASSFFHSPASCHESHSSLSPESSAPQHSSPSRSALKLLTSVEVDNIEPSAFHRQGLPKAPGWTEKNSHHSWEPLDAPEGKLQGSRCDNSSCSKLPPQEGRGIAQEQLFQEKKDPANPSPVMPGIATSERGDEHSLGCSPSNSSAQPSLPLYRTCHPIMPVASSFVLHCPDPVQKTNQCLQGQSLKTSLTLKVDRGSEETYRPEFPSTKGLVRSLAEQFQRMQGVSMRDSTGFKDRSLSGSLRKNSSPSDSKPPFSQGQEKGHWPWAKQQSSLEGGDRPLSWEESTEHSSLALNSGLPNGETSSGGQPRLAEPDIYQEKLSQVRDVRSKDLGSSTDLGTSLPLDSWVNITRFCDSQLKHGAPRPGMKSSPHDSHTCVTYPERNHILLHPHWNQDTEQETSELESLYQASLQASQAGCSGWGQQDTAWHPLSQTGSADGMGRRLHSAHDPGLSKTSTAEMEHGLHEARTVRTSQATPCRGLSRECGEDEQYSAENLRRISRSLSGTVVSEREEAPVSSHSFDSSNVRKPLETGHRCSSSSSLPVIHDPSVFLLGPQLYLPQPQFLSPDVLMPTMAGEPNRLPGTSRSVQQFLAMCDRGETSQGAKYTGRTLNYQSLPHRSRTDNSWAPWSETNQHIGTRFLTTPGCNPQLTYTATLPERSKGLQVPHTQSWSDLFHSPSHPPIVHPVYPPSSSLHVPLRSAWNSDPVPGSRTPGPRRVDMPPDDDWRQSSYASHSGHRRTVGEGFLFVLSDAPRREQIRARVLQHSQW
UniProt O00487, sequence (O00487 whole entry): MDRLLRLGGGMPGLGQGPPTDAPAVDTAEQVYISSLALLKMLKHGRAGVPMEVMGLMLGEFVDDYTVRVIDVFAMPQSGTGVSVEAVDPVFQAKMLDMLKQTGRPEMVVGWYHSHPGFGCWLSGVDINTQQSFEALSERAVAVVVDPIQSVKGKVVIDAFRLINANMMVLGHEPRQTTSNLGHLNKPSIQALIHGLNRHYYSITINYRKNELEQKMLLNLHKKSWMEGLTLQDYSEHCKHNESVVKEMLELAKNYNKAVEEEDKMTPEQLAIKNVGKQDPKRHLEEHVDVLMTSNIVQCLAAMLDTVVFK
USP9X, sequence (Q93008 whole entry): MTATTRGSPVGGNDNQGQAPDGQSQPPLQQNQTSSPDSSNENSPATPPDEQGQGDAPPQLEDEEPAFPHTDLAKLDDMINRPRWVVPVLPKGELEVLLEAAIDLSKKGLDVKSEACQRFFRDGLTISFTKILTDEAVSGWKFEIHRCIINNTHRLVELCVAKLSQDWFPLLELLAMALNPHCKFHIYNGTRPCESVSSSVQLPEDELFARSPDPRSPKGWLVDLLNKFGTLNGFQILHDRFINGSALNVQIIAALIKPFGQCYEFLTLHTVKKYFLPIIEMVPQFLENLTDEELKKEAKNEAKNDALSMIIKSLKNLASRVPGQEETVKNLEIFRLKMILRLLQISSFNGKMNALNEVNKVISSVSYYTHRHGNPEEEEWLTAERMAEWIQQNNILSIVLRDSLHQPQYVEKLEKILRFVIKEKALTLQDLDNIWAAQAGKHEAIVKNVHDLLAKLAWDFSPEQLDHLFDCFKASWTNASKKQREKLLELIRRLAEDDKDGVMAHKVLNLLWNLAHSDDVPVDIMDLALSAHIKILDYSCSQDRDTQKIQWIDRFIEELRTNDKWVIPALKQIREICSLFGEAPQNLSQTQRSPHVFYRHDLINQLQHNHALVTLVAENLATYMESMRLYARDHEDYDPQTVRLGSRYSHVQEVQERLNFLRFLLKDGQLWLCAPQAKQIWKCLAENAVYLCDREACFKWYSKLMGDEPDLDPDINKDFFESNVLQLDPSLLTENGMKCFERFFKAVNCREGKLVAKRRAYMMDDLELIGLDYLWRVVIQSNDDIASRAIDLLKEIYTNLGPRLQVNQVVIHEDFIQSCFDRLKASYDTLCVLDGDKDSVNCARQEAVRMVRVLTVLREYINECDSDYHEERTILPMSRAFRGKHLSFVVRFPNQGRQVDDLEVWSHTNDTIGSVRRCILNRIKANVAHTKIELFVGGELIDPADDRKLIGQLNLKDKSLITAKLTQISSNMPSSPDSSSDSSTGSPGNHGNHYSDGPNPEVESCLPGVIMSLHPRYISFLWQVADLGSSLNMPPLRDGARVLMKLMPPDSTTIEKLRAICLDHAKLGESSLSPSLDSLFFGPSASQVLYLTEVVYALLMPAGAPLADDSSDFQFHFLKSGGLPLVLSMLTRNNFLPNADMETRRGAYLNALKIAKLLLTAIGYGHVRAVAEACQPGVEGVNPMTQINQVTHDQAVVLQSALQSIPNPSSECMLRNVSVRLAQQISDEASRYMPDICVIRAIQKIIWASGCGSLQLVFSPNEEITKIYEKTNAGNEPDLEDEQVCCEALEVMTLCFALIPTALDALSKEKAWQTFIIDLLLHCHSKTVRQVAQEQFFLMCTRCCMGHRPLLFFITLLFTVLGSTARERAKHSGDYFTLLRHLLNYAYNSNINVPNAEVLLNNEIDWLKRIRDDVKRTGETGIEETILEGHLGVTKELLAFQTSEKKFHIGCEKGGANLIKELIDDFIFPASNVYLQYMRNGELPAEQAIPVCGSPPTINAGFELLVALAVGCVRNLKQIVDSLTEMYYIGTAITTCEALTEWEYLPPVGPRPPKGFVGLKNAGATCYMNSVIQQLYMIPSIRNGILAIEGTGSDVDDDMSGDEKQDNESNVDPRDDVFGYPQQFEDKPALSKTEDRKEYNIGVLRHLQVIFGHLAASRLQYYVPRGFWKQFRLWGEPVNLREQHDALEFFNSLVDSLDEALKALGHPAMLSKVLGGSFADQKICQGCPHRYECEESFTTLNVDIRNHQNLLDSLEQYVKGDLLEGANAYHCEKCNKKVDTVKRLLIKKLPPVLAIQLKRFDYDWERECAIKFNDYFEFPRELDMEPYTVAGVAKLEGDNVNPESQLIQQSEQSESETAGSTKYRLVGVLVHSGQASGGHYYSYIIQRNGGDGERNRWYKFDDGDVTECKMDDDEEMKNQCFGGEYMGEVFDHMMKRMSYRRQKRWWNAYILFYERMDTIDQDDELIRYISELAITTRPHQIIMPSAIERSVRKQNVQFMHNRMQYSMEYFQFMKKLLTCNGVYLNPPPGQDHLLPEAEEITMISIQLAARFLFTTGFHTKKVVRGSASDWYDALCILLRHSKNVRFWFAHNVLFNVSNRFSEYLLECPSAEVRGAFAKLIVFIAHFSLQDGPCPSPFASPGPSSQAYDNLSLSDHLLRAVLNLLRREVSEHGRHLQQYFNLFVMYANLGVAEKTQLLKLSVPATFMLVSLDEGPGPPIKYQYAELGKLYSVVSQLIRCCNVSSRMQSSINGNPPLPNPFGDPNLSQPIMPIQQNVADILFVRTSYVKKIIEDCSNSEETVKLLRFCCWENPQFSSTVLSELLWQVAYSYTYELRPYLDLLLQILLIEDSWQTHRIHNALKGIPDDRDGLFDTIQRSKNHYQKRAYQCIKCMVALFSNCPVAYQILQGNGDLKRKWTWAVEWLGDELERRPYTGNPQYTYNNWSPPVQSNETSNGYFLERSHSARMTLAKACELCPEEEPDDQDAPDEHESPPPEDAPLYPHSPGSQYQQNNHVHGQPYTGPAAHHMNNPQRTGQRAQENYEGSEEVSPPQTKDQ
USP46, sequence (P62068 whole entry): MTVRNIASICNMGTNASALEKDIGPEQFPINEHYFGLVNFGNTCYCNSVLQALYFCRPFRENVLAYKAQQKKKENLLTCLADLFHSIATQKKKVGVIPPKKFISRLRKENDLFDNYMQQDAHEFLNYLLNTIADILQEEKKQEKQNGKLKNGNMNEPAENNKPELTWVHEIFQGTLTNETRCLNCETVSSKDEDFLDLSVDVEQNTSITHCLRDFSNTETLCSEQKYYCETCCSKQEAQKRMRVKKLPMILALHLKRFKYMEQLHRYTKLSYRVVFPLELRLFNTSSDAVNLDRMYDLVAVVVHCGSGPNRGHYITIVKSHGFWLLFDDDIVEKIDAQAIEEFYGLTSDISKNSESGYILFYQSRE

Compound: NC(=O)C1CCCCN1C(=O)CCl (stereo not given)
- log2 ratio of Biotin-Ahx-Ub-VS probe labelling (USP42): -0.0547
- log2 ratio of Biotin-Ahx-Ub-VS probe labelling (USP46): 0.025
- log2 ratio of Biotin-Ahx-Ub-VS probe labelling (USP47): -0.299
- log2 ratio of Biotin-Ahx-Ub-VS probe labelling (USP48): -1.03 (active)
- log2 ratio of Biotin-Ahx-Ub-VS probe labelling (USP5): 0.371
- log2 ratio of Biotin-Ahx-Ub-VS probe labelling (USP54): 0.325
- log2 ratio of Biotin-Ahx-Ub-VS probe labelling (USP7): -0.76
- log2 ratio of Biotin-Ahx-Ub-VS probe labelling (USP8): -0.26
- log2 ratio of Biotin-Ahx-Ub-VS probe labelling (USP9X): -0.213
- log2 ratio of Biotin-Ahx-Ub-VS probe labelling (UniProt O00487): -0.0664
